Measured values taken from paper PMC5540273 (PLoS ONE, 2017).

Key:
Conditions in all cases: concentration: 1 μM, replicates: in singlicate; n = 1
[1] = system: PRKD3
[2] = system: PRKG1
[3] = system: PRKG2
[4] = system: T1, PRKR
T1 construct: gene EIF2AK2

[5] = system: PRKX
[6] = system: PRP4
[7] = system: T2, PYK2
T2 construct: gene PTK2B

[8] = system: QSK
[9] = system: RAF1
[10] = system: RET
[11] = system: RIOK1
[12] = system: RIOK2
[13] = system: RIOK3
[14] = system: RIPK1
[15] = system: RIPK2
[16] = system: RIPK4
[17] = system: RIPK5
[18] = system: ROCK1
[19] = system: ROCK2
[20] = system: ROS1
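Also: KINOMEscan kinase panel screen.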

| SMILES | %Inh [1] [%] | %Inh [2] [%] | %Inh [3] [%] | %Inh [4] [%] | %Inh [5] [%] | %Inh [6] [%] | %Inh [7] [%] | %Inh [8] [%] | %Inh [9] [%] | %Inh [10] [%] | %Inh [11] [%] | %Inh [12] [%] | %Inh [13] [%] | %Inh [14] [%] | %Inh [15] [%] | %Inh [16] [%] | %Inh [17] [%] | %Inh [18] [%] | %Inh [19] [%] | %Inh [20] [%] |
| --- | --- | --- | --- | --- | --- | --- | --- | --- | --- | --- | --- | --- | --- | --- | --- | --- | --- | --- | --- | --- |
| Cl.NC(=O)c1cccc(Nc2nccc(Nc3ccc(Oc4c(Cl)cccc4Cl)c(Cl)c3)n2)c1 [GW659009] | 21 | 0 | 0 | 0 | 0 | 20 | 0 | 0 | 88 | 0 | 56 | 53 | 51 | 0 | 84 | 0 | 10 | 0 | 10 | 0 |
| Nc1n[nH]c2cnc(-c3ccccc3)cc12 [SB-642124] | 0 | 0 | 0 | 0 | 19 | 18 | 5 | 0 | 11 | 0 | 31 | 20 | 100 | 30 | 29 | 25 | 0 | 40 | 18 | 0 |
| COc1cc(Nc2nccc(-c3c(-c4cccc(NC(=O)c5c(F)cccc5F)c4)nn4ccccc34)n2)cc(OC)c1OC [GSK323521] | 42 | 31 | 0 | 15 | 22 | 1 | 2 | 3 | 16 | 29 | 34 | 14 | 0 | 93.9 | 79 | 0 | 67 | 0 | 6 | 0 |
| CN(c1ccc(NC(=O)Nc2cc(C(F)(F)F)ccc2F)cc1)c1ccnc(Nc2ccc(S(N)(=O)=O)cc2)n1 [GW809893] | 0 | 16 | 17 | 3 | 0 | 14 | 94.8 | 25 | 88 | 100 | 24 | 2 | 40 | 99.1 | 73 | 26 | 47 | 0 | 24 | 95.9 |
| Fc1ccc(-c2ncn(C3CCNCC3)c2-c2ccnc(Oc3ccc(-c4ccccc4)cc3)n2)cc1 [SB-245391] | 0 | 6 | 26 | 25 | 0 | 0 | 80 | 7 | 0 | 3 | 7 | 0 | 5 | 0 | 70 | 34 | 33 | 0 | 7 | 0 |
| CCCCc1nn2ncccc2c1-c1ccnc(Nc2ccc(N3CCN(C)CC3)cc2)n1 [GW684941] | 86 | 0 | 4 | 0 | 31 | 36 | 40 | 43 | 0 | 99.5 | 52 | 44 | 49 | 22 | 74 | 29 | 56 | 32 | 30 | 71 |
| Oc1cc(Nc2ccnc3cc(I)ccc23)ccc1F [GW552771] | 40 | 0 | 0 | 0 | 0 | 18 | 25 | 69 | 49 | 85 | 25 | 29 | 0 | 0 | 50 | 0 | 0 | 30 | 27 | 0 |
| COc1ccc(CNC(=O)NC2CCN(c3ccnc(Nc4ccc(F)cc4)n3)CC2)cc1 [GSK1379788] | 0 | 0 | 0 | 0 | 5 | 46 | 0 | 0 | 7 | 0 | 28 | 0 | 0 | 0 | 0 | 12 | 0 | 12 | 31 | 26 |
| CC(=O)N1CCN(c2ccc(Nc3nccc(-c4sc(C(C)C)nc4-c4cccc(NS(=O)(=O)c5cccc(Cl)c5)c4)n3)cn2)CC1 [GSK1660437] | 100 | 25 | 0 | 0 | 5 | 2 | 0 | 10 | 86 | 54 | 19 | 10 | 4 | 0 | 93.2 | 0 | 37 | 0 | 18 | 21 |
| Cl.c1ccc(-c2ccc3c(Nc4ccc5[nH]ccc5c4)ccnc3c2)nc1 [GW440138] | 5 | 0 | 0 | 0 | 3 | 77 | 0 | 0 | 40 | 96.9 | 4 | 0 | 0 | 0 | 78 | 19 | 0 | 23 | 43 | 0 |
| COc1ccc(-c2coc3ccc(-c4nnc(SCc5ccc(OC)c(C(F)(F)F)c5)o4)cc23)cc1 | 0 | 6 | 14 | 0 | 0 | 15 | 0 | 0 | 12 | 0 | 0 | 20 | 9 | 9 | 17 | 12 | 20 | 0 | 23 | 0 |
| Cc1cccc(NC(=O)Nc2ccc(Oc3ncnc4ccn(C)c34)cc2)c1 | 0 | 100 | 0 | 0 | 0 | 0 | 0 | 0 | 0 | 94 | 0 | 0 | 24 | 0 | 11 | 0 | 5 | 0 | 0 | 0 |
| Cl.Cl.NCC(NC(=O)c1cc(-c2ccccc2)c(-c2ccnc3[nH]ccc23)s1)c1ccccc1 (stereo not shown) [GSK1321561] | 38 | 70 | 18 | 3 | 76 | 5 | 0 | 14 | 18 | 35 | 69 | 45 | 88 | 24 | 24 | 0 | 0 | 99.8 | 98.9 | 19 |
| COCCOCCOc1cc2ncc3c4ccc(C#N)cc4[nH]c3c2cc1OC | 0 | 0 | 17 | 41 | 0 | 19 | 6 | 67 | 0 | 45 | 99.4 | 0 | 83 | 20 | 0 | 17 | 0 | 96.9 | 99.2 | 51 |
| O=C(Nc1cccc(Oc2ccc3nc(NC(=O)C4CC4)cn3n2)c1)c1ccccc1C(F)(F)F | 0 | 0 | 0 | 8 | 5 | 5 | 6 | 0 | 76 | 99.9 | 64 | 0 | 76 | 15 | 11 | 0 | 0 | 0 | 0 | 0 |
| CCn1c(-c2nonc2N)nc2c(C#CC(C)(C)O)nc(OC[C@H](N)c3ccccc3)cc21 [GSK943949] | 22 | 60 | 92.6 | 0 | 92.1 | 10 | 7 | 0 | 11 | 10 | 11 | 0 | 4 | 4 | 0 | 7 | 29 | 59 | 91.9 | 2 |
| Nc1ncc(-c2cccnc2)c2scc(-c3ccc4c(c3)CCN4C(=O)Cc3ccccc3)c12 [GSK683281] | 18 | 12 | 25 | 5 | 23 | 0 | 35 | 18 | 11 | 21 | 35 | 96.6 | 22 | 100 | 82 | 16 | 20 | 0 | 6 | 27 |
